# Compound activity from PubChem.
# Shown are actives, neighbours in structure and some others; about 7.9% of the full set was active somewhere.
# HCMV antiviral = inhibitors of human cytomegalovirus; HFF cells, HCMV-luciferase reporter, 72 h; hits give low values; 410,000 compounds, 4.5% hits; activity change, negative = inhibition, % at 57.5 µM; in the data active = activity change below about -60%; inconclusive = no clear call, values can overlap the other calls; inactive = above about -39%
#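 Cell-based, HFFs, 1000 cells/well, 16 h 37C; cpds in DMSO + HCMV-luc, MOI 1 PFU/cell; 72 h 37C; OneGlo luminescence after 5 min RT; norm. to buffer vs Salinomycin 10uM.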
# FMDV antiviral = foot and mouth disease virus antiviral activity; 410,000 compounds, 1.2% hits; FMDV antiviral cell-based qHTS; Potency, µM (doses to about 57.9 µM), usual class: inhibitors; calls by dose curve; tested in HEK293T cells; note: read-out not given here; nearly all actives have a fitted effect of over 45% in size
# HCV inhibitor = blocks hepatitis C virus; Huh7.5.1 HCVcc-Cre infection, luciferase reporter, 44 h; 340,000 compounds, 3.4% hits; Potency, µM (top dose mostly 41.8 µM), actives largely listed as inhibitors; AID 651820; active = well fitted inhibition curve with a large enough effect; inconclusive = small, poorly fitted or top-dose-only effect, or another doubt; inactive = no such curve, though single readings can be large or run the other way
#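 HCVcc-Cre virus at an moi near 0.5 was added right after compound to cells cultured 4 h from seeding (1,000 cells/well). Luciferase activity was determined 44 h later, 15 min after substrate addition at RT.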
# MARV entry inh = inhibitors of Marburg virus binding or cell entry | Marburg virus pseudotyped entry inhibition, cell reporter | Potency, µM (titrated, usually from 37.8 µM), most hits filed as inhibitors | 300,000 compounds, 1.8% hits; calls by dose curve; tested in HEK293 cells
# LASV entry inh = Lassa virus entry inhibition; Potency, µM (titrated, usually from 37.9 µM), usual class: inhibitors; 300,000 compounds, 1.2% hits; AID 540256; Lassa virus pseudotype entry inhibition, cell reporter; calls by dose curve; tested in HEK293 cells; note: nearly all actives have a fitted effect of over 50% in size
# Hits are given with their value; - = inactive; ? = inconclusive; . = not tested or not shown; + = active, no number.
SMILES,HCMV antiviral,FMDV antiviral,HCV inhibitor,MARV entry inh,LASV entry inh
COc1ccc(/C=C/C(=O)c2ccc(O)cc2)cc1,-,-,-,.,.
Cc1cccc2cc(C#N)c(SCC(=O)NNC(=O)Cc3ccccc3)nc12,-63.0,-,-,?,-
O=C(NCc1ccc(F)cc1)c1ccc2c(=O)n3c(nc2c1)CCCCC3,-,-,-,.,.
CC(C)NC(=O)c1ccc(COc2cc(Cl)ccc2Cl)o1,-,-,11µM,?,-
COCCN1C(=NCC(C)C)NC(c2ccccc2)C(C(=O)OC)=C1C (configuration not stated),.,.,.,-,?
CCOC(=O)c1cnc(SCC(=O)Nc2ccc(N3CCOCC3)c(Cl)c2)nc1N,-,-,-,-,-
O=C(CN1CCN(c2ccccn2)CC1)Nc1ccccc1Br,-,-,-,.,.
CC[C@]12c3[nH]c4ccc(Cl)cc4c3CCN1C(=O)[C@@H](CC(=O)NC/C=C(\C)CCC=C(C)C)C[C@@H]2C(=O)N1CCN(C(=O)c2ccco2)CC1,?,?,11µM,-,.
O=c1c2cc(Br)ccc2[nH]c(=S)n1Cc1cccnc1,-,-,-,-,-
Cc1ccc(NC(=O)Cc2ccc(-n3c(C)nc4cccnc43)cc2)c(Cl)c1,+,16µM,.,.,-
COc1ccc(C(=O)OCC(=O)NC(C)CCc2ccccc2)cc1 (configuration not stated),-,-,-,?,-
CC(=O)c1ccc(F)c(-c2cc(C)cc3c2OC(CNC(=O)c2ccnn2C)C3)c1 (configuration not stated),.,-,.,.,.
CCOc1ccc(CNc2ccc(N3CCN(Cc4ccccc4)CC3)cc2)cc1,-,-,10µM,-,?
Cc1ccc(C(=O)NC(Cc2ccccc2C(F)(F)F)C(=O)O)cc1 (configuration not stated),-,-,-,.,.
CSc1cccc(Nc2cc(C(=O)NCCc3ccc(Cl)cc3)c3ccccc3n2)c1,-102.1,-,.,?,-
O=C(Nc1ccc(S(=O)(=O)NC2=NCCCCC2)cc1)c1ccc([N+](=O)[O-])s1,-,-,?,?,?
O=C(Nc1ccc2nn(-c3ccccc3)nc2c1)c1ccc(-c2cccc(Cl)c2)o1,-75,-,.,.,-
CCN(CC)CCN(C)C(=O)c1[nH]c(C(F)(F)F)nc1-c1ccccc1,-98.9,-,.,.,.
O=C(Nc1cccc(NC(=O)c2cc([N+](=O)[O-])ccc2Cl)n1)c1cc([N+](=O)[O-])ccc1Cl,.,12.6µM,1.12µM,.,.
O=C(CSc1nnc(CNC(=O)C23CC4CC(CC(C4)C2)C3)n1-c1ccccc1)Nc1ccc(F)cc1,-,?,?,?,-
CCCn1cc(S(=O)(=O)c2ccccc2)c(=O)c2cc(F)c(N3CCCC(C)C3)cc21 (configuration not stated),-,-,.,.,-
COc1ccc(C2c3ccc(O)cc3Oc3ncn(Cc4ccco4)c(=N)c32)cc1OC (configuration not stated),?,-,?,.,.
CCCSc1nnc(-c2cccc(S(=O)(=O)N(C)C)c2)n1-c1cc(OC)ccc1OC,-62,-,-,-,-
COc1cccc(N2CCN(C(=O)CN3CCSc4ccc(S(=O)(=O)N(C)C)cc43)CC2)c1,-,-,.,.,-
CC(C)(C)NC(=O)C(c1ccco1)N(C(=O)Cn1nnc(-c2ccc(F)cc2)n1)c1cccc(F)c1 (configuration not stated),-,-,?,-,-
SMILES,HCMV antiviral,FMDV antiviral,HCV inhibitor,MARV entry inh,LASV entry inh
Cc1ccc(S(=O)(=O)n2nc(-n3c(C)ccc3C)c3c(F)cccc32)c2ccccc12,-,-,-,11µM,-
COC(=O)[C@@H]1C[C@@H](NC(=O)c2cnsn2)CN1Cc1ccc(Cl)cc1,.,-,.,.,.
Cc1cc(-n2c(C)cc(C(=O)COc3ccccc3[N+](=O)[O-])c2C)no1,-,-,-,-,-
Cc1ccc(NC(=O)Cn2cnc3sc(C(=O)NCCN(C)C)c(C)c3c2=O)cc1Cl,.,.,10µM,.,.
Cc1ccc2nc(-c3ccc(O)c(O)c3)cn2c1,-,13µM,-,?,?
COc1ccc(C)cc1NC(=O)c1ccc2c(c1)CCN2S(=O)(=O)c1ccc(Cl)cc1,-,-,.,?,-
CCCn1c2ccccc2c2nc3ccccc3nc21,-,-,?,-,-
Cc1ccc(S(=O)(=O)N2CCCC2)cc1[N+](=O)[O-],-,-,-,-,-
Cc1cccc(C)c1C(O)c1ncc(-c2ccccc2C(F)(F)F)[nH]1 (configuration not stated),-,-,.,.,.
Cc1cc(C(=O)COc2cccnc2[N+](=O)[O-])c(C)n1Cc1ccco1,-,-,?,?,-
Cc1cc(Cn2nc(-c3ccccc3)cc2C(=O)NCc2cccc(Br)c2)on1,-,-,5.6µM,.,.
CC(C)(C)OC(=O)N(CCc1ccccc1)Cc1ccccc1OCc1cccc(NC(=O)C2CC2)c1,-,-,-,.,.
O=C(CCCOc1ccccc1)Nc1ccc(Cl)c(S(=O)(=O)N2CCOCC2)c1,-73.4,28.2µM,7.08µM,?,17.8µM
C=CCn1c(C)cc(C(=O)COc2ccc(N(C)S(=O)(=O)c3ccc(NC(C)=O)cc3)cc2)c1C,-,?,8.91µM,.,.
Cc1cc(C)c(S(=O)(=O)Cc2ccccc2)c(=O)[nH]1,-,-,-,-,?
COc1ccc(OC)c(CCNC(=O)c2cc3c(=O)n(C)c4ccccc4c3n2C)c1,-105,?,.,-,?
CC(=O)c1sc(N/N=C\c2cccc(Br)c2)nc1C,-,-,-,?,14µM
COc1ccc(CNc2ncnc3cc(OC)c(OC)cc23)cc1,-,-,?,?,-
O=C(CCCCCNC(=O)N1CCn2c1nc1ccccc12)N[C@H](Cc1ccccc1)C(=O)O,-,-,-,.,.
COc1cc(OC)cc(C(=O)NNC(=O)c2ccccn2)c1,-97.8,-,?,?,?
CN1C(=O)c2cccc(NCCCCCCN3C(=O)c4ccccc4C3=O)c2C1=O,-,13µM,-,-,-
COc1ccc(-n2ncc3c2CC(C)(C)CC3NC(=O)c2cnc(C)cn2)cc1 (configuration not stated),-64,-,-,.,.
CCC(=O)NC(c1cc(Cl)c2cccnc2c1O)C1CC1 (configuration not stated),-95,?,.,.,.
O=c1cc(-c2ccccc2)[nH]n1-c1nc2ccccc2[nH]1,-84,-,?,?,?
COC(=O)c1[nH]c2c(c1C)C(=O)CC(c1cc(OC)ccc1OC)C2 (configuration not stated),-,-,?,.,.
SMILES,HCMV antiviral,FMDV antiviral,HCV inhibitor,MARV entry inh,LASV entry inh
Cn1c(=O)c(C(=O)c2ccccc2)nc2ccccc21,-,-,-,-,-
COc1ccc2nc(NN=C(C)c3ccccn3)cc(C)c2c1,-99,-,?,?,?
Cc1ccc(-c2nn(-c3ccccc3)cc2NC(=O)c2ccccc2)cc1,-,-,?,-,-
Cc1cccc(C(CC(=O)O)n2cccc2)c1 (configuration not stated),-,-,-,-,-
COC(=O)c1c(-c2ccc(C)cc2)csc1NC(=O)c1c(-c2ccccc2)noc1C,-70.6,.,-,-,.
COc1ccccc1-c1ncn(Cc2cccc(-c3ccccc3)c2)c1CC(C)C,?,28µM,.,.,.
COC(=O)c1cc(NC(=O)c2cc3sccc3n2Cc2ccc(Cl)cc2)cc(C(=O)OC)c1,-,-,.,?,-
COC(=O)C(CCSC)NC(=O)c1cc2c(n(-c3ccc(Cl)cc3)c1=O)CCCC2=O (configuration not stated),-,-,.,-,-
CC(CCc1ccccc1)NC(=O)COC(=O)c1cc(NS(=O)(=O)c2ccc(Cl)c([N+](=O)[O-])c2)ccc1O (configuration not stated),-,-,?,2.5µM,-
